Bioassay records as filed in PubChem.
An excerpt weighted towards active compounds, which were near 21% of everything screened.
Pf growth 96h: P. falciparum growth inhibition at 96 hour, primary screen for plastid delayed-death inhibitors. 6.9% of 320,000 active. P. falciparum luciferase reporter growth, 96 h. Potency, µM (top dose mostly 28.7 µM), without a hit: top-dose activity change, negative = inhibition, usual class: inhibitors; further: potency means the concentration at half of the fitted maximal effect; on the % scale 0 is the no-effect control and ±100 the full control effect
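P. falciparum expressing integrated firefly luciferase grown in erythrocytes (2% hematocrit, 0.05% parasitemia final) with compounds for 96 hours at 37 C, 5% CO2. Growth inhibition read as loss of luminescence after adding luciferase detection reagent.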
Shiga toxin inh: inhibitors of Shiga toxin in Vero cells | 9.2% of 290,000 active | Vero cells, Shiga toxin protein synthesis inhibition reporter | inhibition, % at 38.7 µM | AID 2315; in the data active means inhibition mostly above about 28%, no sharp cut-off; inactive means mostly below about 43%; further: 0% is about no effect
Pf growth 48h: P. falciparum growth inhibition at 48 hours (one generation) | 5.9% of 310,000 active | P. falciparum luciferase growth in erythrocytes, 48 h | Potency, µM (series often up to 28.7 µM), for the others: at the highest dose activity change, negative = inhibition, usual class: inhibitors; further: potency means the concentration at half of the fitted maximal effect; on the % scale 0 is the no-effect control and ±100 the full control effect
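In quantitative HTS format, infected erythrocytes bearing luciferase-reporter parasites were treated for a single generation at 37 C. Luminescence after adding detection reagent served as the growth measure.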
Cycloheximide cs: affects cycloheximide protein synthesis inhibition readout, counter-screen; max response, %; cell reporter, cycloheximide protein synthesis inhibition counterscreen; 12% of 300,000 active; in the data active means max response mostly above about 13%, no sharp cut-off; inactive means mostly below about 14%; further: read at 38.3 µM for the half of the compounds with a filed dose; 0% is about no effect
NS1 function inh: blocks influenza NS1 protein function. Potency, µM (top dose mostly 46.1 µM), for the others: top-dose activity, positive = more growth. 0.4% of 270,000 active. AID 2326; calls by dose curve; further: potency means the concentration at half of the fitted maximal effect; actives are rising curves; nearly all actives have a fitted effect of over 50% in size
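Compounds were scored for reversing the slow growth caused by influenza A NS1 in S. cerevisiae, measured by optical density at 600 nm. Assay medium contained 2% galactose at pH 6.0; NS1-free yeast of the same strain were the positive control.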
FBPA Giardia inh: inhibitors of Giardia lamblia fructose-1,6-bisphosphate aldolase; A8B2U2; purified Giardia FBPA; Potency, µM (doses to about 59.6 µM), for the others: top-dose activity, negative = inhibition, actives largely listed as inhibitors; 0.71% of 290,000 active; AID 2451; further: potency means the concentration at half of the fitted maximal effect; on the % scale 0 is the no-effect control and ±100 the full control effect; nearly all actives have a fitted effect of over 55% in size
Target sequence (A8B2U2 whole entry, looked up): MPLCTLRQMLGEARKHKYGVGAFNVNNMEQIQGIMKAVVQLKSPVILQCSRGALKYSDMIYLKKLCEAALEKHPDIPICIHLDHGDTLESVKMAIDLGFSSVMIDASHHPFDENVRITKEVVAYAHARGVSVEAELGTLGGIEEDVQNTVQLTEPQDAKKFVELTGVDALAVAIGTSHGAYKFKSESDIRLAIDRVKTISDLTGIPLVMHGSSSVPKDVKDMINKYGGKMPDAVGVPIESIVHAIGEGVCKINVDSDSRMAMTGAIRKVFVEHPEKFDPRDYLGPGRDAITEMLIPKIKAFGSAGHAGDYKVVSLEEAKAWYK
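Giardia FBPA (40 nM reagent) was preincubated 10 min at RT with compound (up to 57.5 uM final), then substrate plus GAPDH/TPI/NAD/arsenate coupling system with diaphorase/resazurin was added; resorufin fluorescence (525/598 nm) was read after 20 min.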
* hit, by the source's call; ? = inconclusive; nt = no result given; [ ] = remark or other dose. Unless noted, the call rests on the fitted dose curve; in most records, active means well fitted curve in the direction sought with a large enough effect; inconclusive means small, poorly fitted or top-dose-only effect, or another doubt; inactive means no such curve, though single readings can be large; an effect the other way counts as inactive or inconclusive.

SMILES	Pf growth 96h	Shiga toxin inh	Pf growth 48h	Cycloheximide cs	NS1 function inh	FBPA Giardia inh
CCOC(=O)c1cc(-c2ccc(N)cc2)sc1N	-24.3%	66.4*	-54.5%	53.9*	-66.9%	-4.4%
COc1ccccc1N(C)S(=O)(=O)c1ccc(C(=O)N(C)Cc2ccc(OC(F)F)cc2)cc1	?	nt	11.7µM*	nt	nt	nt
COc1c(F)c(F)c(C(=O)Nc2ccc(N3CCN(C(C)=O)CC3)c(Cl)c2)c(F)c1F	nt	-6.4	?	0.4	-11.1%	-2.7%
COC(=O)C(C)(C)ONC(=O)Nc1ccc(C)cc1	18.1%	42.6*	51.5%	21.3*	3.1%	4.9%
O=C(Cc1ccc(Cl)cc1)Nc1ccc(Br)cn1	?	71.9*	61.4%	35.8*	-2.7%	4.1%
O=C1c2ccccc2NC(c2ccc(Cl)cc2Cl)N1O (stereo not given)	-28.7%	-15.8	?	-5.1	-71.2%	4.2%
COc1ccccc1N(C)S(=O)(=O)c1ccc(C(=O)NCC2CCCCC2)cc1	?	nt	13.1µM*	nt	nt	nt
O=C(N/N=C/c1c(O)n(Cc2ccccc2)c(=O)[nH]c1=O)c1ccccc1O	?	6.1	12.1%	16.1*	?	?
N#C/C(=C\c1ccc([N+](=O)[O-])cc1)C(=O)Nc1ccccc1O	?	39.5	-13.6%	30.6*	-13.8%	-10.6%
Cc1cc(NC(=O)c2cc(-c3ccco3)on2)no1	-2.1%	-10.6	126.6%	2.5	-69.8%	-4.5%
Cc1ccc(CNC(=O)CSCc2ccc(F)cc2)cc1	9.5%	18.3	0.1%	6.6	nt	10.3%
COc1ccc(C(=S)NCS(=O)(=O)c2ccc(C)cc2)cc1	7.3%	6.8	9.7%	2.3	0.8%	-8.7%
COc1ccc(/C=N\NC(=O)c2ccccc2Br)cc1COc1c(F)c(F)cc(F)c1F	11.4%	-10.7	35.2%	-1.6	-23.9%	0.5%
O=C(NNc1nc2ccccc2s1)Nc1ccccc1	174.9%	28.8*	92.3%	37.0*	9.1%	-3.4%
O=Nc1c(-c2cccc([N+](=O)[O-])c2)nc2ncccn12	-15.0%	-8.5	?	-1.0	-74.9%	?
Cn1cc(Cl)c(C(=O)NC2CCCCCC2)n1	nt	23.1*	26.8%	13.6*	0.8%	-0.1%
COC(=O)C1C(=O)c2c([nH]c(C(=O)OC3CCCCCC3)c2C)CC1C (stereo not given)	8.28µM*	57.0*	-36.5%	25.1*	2.9%	4.5%
Cc1cccc(NC(=S)NCc2ccccn2)c1	39.8%	42.0	-0.9%	27.7	-9.8%	nt
C=CCOc1ccc(CNc2ccc(NC(=O)CCC)cc2)cc1OCC	11.7µM*	-8.6	14.7µM*	-3.0	6.3%	-0.3%
O=C(Nc1ccc(Cl)cc1)C1CCCN(C2=NS(=O)(=O)c3ccccc32)C1 (stereo not given)	-20.2%	nt	-15.6%	nt	nt	nt
O=C(NCC(=O)N(c1ccccc1F)C(C(=O)NC1CCCC1)c1ccncc1)c1ccco1 (stereo not given)	?	-4.2	5.3%	-6.1	3.2%	13.9%
Cc1occc1-c1nnc(SCC(=O)NCc2cccs2)n1CC1CCCO1 (stereo not given)	5.22µM*	3.0	?	3.0	3.9%	15.0%
COc1ccc(N(CC(=O)N2CCN(Cc3ccccc3)CC2)S(C)(=O)=O)cc1OC	18.0%	-2.4	6.3%	-2.6	18.8%	-2.3%
CCCc1n(CC(O)COCc2ccccc2)c2ccccc2[n+]1C (stereo not given)	5.6%	20.6	3.29µM*	-3.2	nt	2.2%
COc1cc(/C=C(\C#N)C(=O)Nc2cccc3ncccc23)ccc1O	16.2%	-10.3	-0.4%	-2.3	12.1%	-10.3%
SMILES	Pf growth 96h	Shiga toxin inh	Pf growth 48h	Cycloheximide cs	NS1 function inh	FBPA Giardia inh
COc1cc2c(cc1O)CCN[C@@]21CS[C@H]2c3c(OC(C)=O)c(C)c4c(c3C(COC1=O)N1C2C2c3c(cc(C)c(OC)c3O)CC([C@@H]1O)N2C)OCO4 (stereo not given in full)	2.13µM*	nt	0.0005µM*	nt	nt	nt
COc1ccc(CNc2ccc3c(c2)nc(C)n3C)cc1OC	7.4%	58.1*	55.0%	43.7*	-7.9%	-8.9%
NS(=O)(=O)c1cccc(NC(=O)Nc2ccccc2)c1	103.2%	26.3	2.08µM*	10.9*	-7.6%	-1.8%
O=c1n(-c2ccccc2)c(=O)n2n1CC[C@H]1/C(=N\OC[C@@H](O)COCc3ccco3)[C@H]3O[C@@H]3[C@@H](O)[C@@H]12	nt	nt	nt	nt	nt	-0.6%[12.9 µM]
C=C(C)COc1ccc(-c2[nH]ncc2-c2ccc(Br)cc2)c(O)c1	1.65µM*	-11.1	3.7µM*	-3.7	22.3%	0.3%
COc1ccccc1CC(=O)Nc1cccc(C(=O)NN2C(=O)c3ccccc3C2=O)c1	9.28µM*	-1.8	-2.3%	5.2	-0.7%	6.1%
COc1ccc(Nc2nc(N)c([N+](=O)[O-])c(NC3CCCCC3)n2)cc1	10.4µM*	-9.0	?	-10.0	11.5%	4.2%
CC(C)(C)OC(=O)[C@H](Cc1ccccc1)NC(=O)c1nc[nH]c1C(=O)N1CCN(C(=O)OC(C)(C)C)CC1	9.28µM*	-8.6	?	-3.7	-10.2%	?
COc1cccc(/C=N/Nc2c(Cl)cncc2Cl)c1O	-1.0%	84.5*	71.1%	31.7*	-49.0%	-9.5%
COC1c2ccccc2C(=O)N1Cc1ccc(F)cc1 (stereo not given)	17.6%	0.6	-1.1%	-1.1	7.4%	5.6%
COc1cc(C(=O)OCC(=O)NC(N)=O)cc(CN2C(=O)c3ccccc3C2=O)c1OC	-12.1%	2.5	nt	-3.5	4.7%	-10.0%
COc1ccc(OCc2nc(N)nc(Nc3cccc(C)c3C)n2)cc1	nt	-5.9	nt	-1.0	-5.5%	5.1%
COc1ccc(CC(=O)NNC(=O)c2c(-c3ccccc3Cl)noc2C)cc1OC	-0.1%	-1.3	-19.4%	-2.2	-0.2%	1.5%
C=C(C)COc1ccc(-c2[nH]ncc2Oc2ccc(OC)cc2)c(O)c1	?	29.5	?	22.0*	-64.6%	-7.9%
CCCC(=O)Nc1cccc(-c2cn3cccnc3n2)c1	?	36.9	23.2%	22.9*	nt	1.4%
Cc1cccc(N2CCN(C(=O)C3CCN(c4nnc(-n5cccc5)s4)CC3)CC2C)c1 (stereo not given)	?	-5.2	13.1µM*	4.8	-76.4%	-18.1%
Cc1ccc(NC(=O)CSc2nnc(Cc3ccccc3)o2)cc1	11.7µM*	11.2	96.6%	4.4	nt	-3.2%
CN(C)CCNc1oc(-c2ccccc2F)nc1C#N	?	-3.8	22.8%	-2.8	-6.4%	-1.0%
CN(Cc1ccco1)S(=O)(=O)c1ccc(CN2C(=O)c3cccnc3C2=O)s1	-15.0%	-5.8	6.7%	-4.0	-1.4%	4.7%
COc1cc([C@H]2c3cc4c(cc3[C@@H](O[C@H]3O[C@H]5CO[C@@H](C)O[C@H]5[C@@H](O)[C@@H]3O)[C@@H]3COC(=O)[C@H]23)OCO4)cc(OC)c1O	13.5µM*	nt	13.5µM*	nt	nt	2.1%[21.7 µM]
O=C(NCCCN1CCCC1=O)Nc1cc(Cl)ccc1Cl	43.9%	10.4	6.6%	-3.7	-0.3%	0.2%
